Sampled rows, rich in hits. Any-hit rate of the full collection: about 11%.
HEK cytotox: kills HEK 293 cells | AID 1345083 | Potency, µM (titrated, usually from 115 µM), for inactives: top-dose activity change, negative = cytotoxicity, most hits filed as inhibitors | HEK 293 viability, ATP luminescence (CellTiter-Glo), 48-72 h | actives 6.6% (n = 94,000); further: nearly all actives have a fitted effect of over 60% in size
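Pintool-delivered compounds were incubated with HEK 293 cells (250 cells/well) at 37 degree Celsius for 48 or 72 hr. ATP-dependent luminescence (CellTiter-Glo) then reported remaining viable cells.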
hNpr1 antagonist: human Npr1 receptor antagonism. P16066. HEK293 hNpr1 GloSensor cGMP, ANP-stimulated luminescence. Potency, µM (doses to about 46.3 µM), inactives show at the highest dose activity change, negative = inhibition, actives largely listed as inhibitors. actives 1.6% (n = 76,000). AID 1347048; calls by dose curve; further: nearly all actives have a fitted effect of over 60% in size
Target sequence (P16066 whole entry, looked up): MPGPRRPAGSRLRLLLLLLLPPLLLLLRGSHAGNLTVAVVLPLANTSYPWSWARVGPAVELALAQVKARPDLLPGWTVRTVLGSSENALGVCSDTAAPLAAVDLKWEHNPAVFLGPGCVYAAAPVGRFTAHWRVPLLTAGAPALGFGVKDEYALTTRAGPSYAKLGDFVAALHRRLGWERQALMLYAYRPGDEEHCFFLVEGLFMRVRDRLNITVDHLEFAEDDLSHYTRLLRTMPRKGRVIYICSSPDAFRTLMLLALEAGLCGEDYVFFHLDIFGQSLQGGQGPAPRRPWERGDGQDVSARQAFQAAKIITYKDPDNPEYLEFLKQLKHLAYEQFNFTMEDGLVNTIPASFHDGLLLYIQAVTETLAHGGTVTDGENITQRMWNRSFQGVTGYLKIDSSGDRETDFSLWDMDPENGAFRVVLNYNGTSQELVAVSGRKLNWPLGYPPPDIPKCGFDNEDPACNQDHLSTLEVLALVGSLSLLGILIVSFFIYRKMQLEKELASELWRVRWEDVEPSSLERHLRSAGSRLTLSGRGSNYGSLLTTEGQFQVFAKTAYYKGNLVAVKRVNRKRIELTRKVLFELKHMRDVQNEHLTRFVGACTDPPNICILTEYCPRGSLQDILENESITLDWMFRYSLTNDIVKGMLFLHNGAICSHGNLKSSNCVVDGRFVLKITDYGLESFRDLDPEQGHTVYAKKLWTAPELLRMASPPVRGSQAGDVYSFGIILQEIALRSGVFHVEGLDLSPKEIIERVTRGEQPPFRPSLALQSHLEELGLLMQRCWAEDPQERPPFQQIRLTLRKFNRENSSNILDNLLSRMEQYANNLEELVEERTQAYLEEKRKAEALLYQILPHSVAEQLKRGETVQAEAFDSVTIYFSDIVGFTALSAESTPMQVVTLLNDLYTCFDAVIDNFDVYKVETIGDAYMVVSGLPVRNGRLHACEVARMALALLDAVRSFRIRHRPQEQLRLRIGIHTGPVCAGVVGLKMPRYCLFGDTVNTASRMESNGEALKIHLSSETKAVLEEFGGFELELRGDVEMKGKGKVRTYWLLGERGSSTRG
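Compound pre-incubated 30 min at room temperature on GloSensor-loaded HEK293 cells stably carrying hNpr1 and the pGS-40F cGMP biosensor. Stimulation uses hNppA at 0.1 nM final; luminescence is taken at baseline and 20 min post-agonist.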
Luciferase inh: blocks purified firefly luciferase enzyme activity; P08659; purified P. pyralis luciferase, luminescence, biochemical; Potency, µM (series often up to 115 µM), hits mostly inhibitors; actives 2.5% (n = 76,000); further: nearly all actives have a fitted effect of over 65% in size
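Inhibitors were tested against purified firefly luciferase in a biochemical, low-substrate format (both substrates at 10uM) and luminescence measured with a CCD imager.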
NIH3T3 tox: kills NIH 3T3 cells | NIH 3T3 viability, CellTiter-Glo ATP luminescence, 48-72 h | Potency, µM (titrated, usually from 96.7 µM), inactives show at the highest dose activity change, negative = cytotoxicity, actives largely listed as inhibitors | actives 4.3% (n = 94,000) | AID 1345082; further: nearly all actives have a fitted effect of over 55% in size
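ATP-dependent luminescence (CellTiter-Glo) served as the viability signal for NIH 3T3 cells treated with compound for 48 or 72 hr at 37 °C.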
* hit, by the source's call; i = inactive; u = inconclusive; x = not tested or not shown; ! = not active in a repeat; [ ] = remark or other dose. Unless noted, the call rests on the fitted dose curve; in most records, active means well fitted curve in the direction sought with a large enough effect; inconclusive means small, poorly fitted or top-dose-only effect, or another doubt; inactive means no such curve, though single readings can be large; an effect the other way counts as inactive or inconclusive. On the % scale 0 is the no-effect control and ±100 the full control effect; potency means the concentration at half of the fitted maximal effect.

SMILES	HEK cytotox	hNpr1 antagonist	Luciferase inh	NIH3T3 tox
Cc1ccsc1C(=O)N1CCC2(CC1)CC(N(C(=O)c1ccccc1)C1CC1)CCO2 (stereo not given)	50µM*	-7%	i	u
CC(C)NC(=O)NCCNC(=O)c1cccc(-c2ccsc2)c1	100µM*	x	x	u
COc1ccc(C(=O)N[C@@H]2CCC[C@@H]2C(=O)NCc2cc(OC)cc(OC)c2)cc1	i	-1%	i	1%
Cc1nc(C)c(C(=O)N2C[C@@H](Oc3ccccc3)C[C@H]2C(=O)NC2CC2)s1	i	5%	i	i
COC(=O)C1=CN(CC(=O)N(C)c2ccccc2)S(=O)(=O)N=C1C	0%	-1%	i	-9%
O=C(NCC1CC1)c1ccc2nccn2c1	i	x	x	1%[174 µM]
CCN1C(=O)CN(C(=O)c2cccs2)CC12CCOCC2	-12%	x	x	-22%
CN1C(=O)C2(CCN(Cc3ccnn3C)C2)c2ccccc21 (stereo not given)	-15%[172 µM]	13%[70.6 µM]	i	-21%[138 µM]
CCOC(=O)c1ccc(NC(=O)N2Cc3[nH]cnc3C[C@H]2c2nc(C(C)C)no2)cc1	u	1%[70.6 µM]	i	100µM*
O=C(c1ccccn1)N1CCC(N(Cc2cccnc2)C2CCOCC2)CC1	-20%	2%	i	1%
O=C(NCC(=O)N1CCCCC1)c1ccc(-c2cnc3ccccc3c2)cc1	45µM*	x	x	u
CC#CCn1cc2c3c(cccc31)[C@H](CC(C)C)N[C@H](C(=O)NCc1ccccc1)C2	63µM*	-21%[70.6 µM]	i	u
CC(C)NC(=O)[C@@H]1CCCN1c1nccc(Nc2ccccc2Cl)n1	u	x	x	-29%
COc1cccc(-c2cc(-c3cccnc3)c3cncn3c2)c1OC	u	-1%[70.6 µM]	50µM*	u
O=C(C1CCCN(Cc2cccc(-c3ccsc3)c2)C1)N1CCN(c2ncccn2)CC1 (stereo not given)	32µM*	x	x	u
c1ccc2c(c1)COC1(CCNC1)CN2CC1CCCCC1 (stereo not given)	79µM*	x	x	32µM*
O=C(CCc1nc(-c2ccccc2)no1)NC1CCCN(CCCc2ccccc2)C1 (stereo not given)	45µM*	-9%	i	u
Cn1nccc1-c1cccc(CCOc2cnc3c(ccn3CC(=O)O)c2)c1	-9%[172 µM]	-13%[70.6 µM]	i	45µM*
CC(C)c1ccc(CN2CCC3(CC2)COCCN3C(=O)OCc2ccccc2)cc1	50µM*	u	i	35µM*
CCCCN(Cc1ccsc1)C(=O)c1cnc(Nc2ccccc2)nc1	u	-1%	i	u
COc1cccc(-c2cc(C3CCN(C(=O)Nc4ccc(F)cc4)CC3)[nH]n2)c1	u	1%	i	u
O=C(c1c(-c2cncnc2)cc(=O)n2c1CCCC2)N1CCC(Cc2ccccc2)CC1	-8%	x	x	-11%
CNC(=O)C(C)(C)N1CCC[C@H]1C(=O)N1CCCC1	-7%[230 µM]	-4%[70.6 µM]	i	-14%[230 µM]
O=S1(=O)NCC2(CCN(Cc3c[nH]c4ccccc34)C2)Oc2ncccc21 (stereo not given)	i	x	x	i
Cc1ccc(NC(=O)N2CCc3c(c4ccccc4n3CC3CC3)C2)cc1	u	-26%	14µM*	25µM*
COc1cc(C(=O)N2C[C@@H](C)[C@@](C)(O)C2)ccn1	0%	0%	i	-2%
COC(=O)[C@@H]1Cc2c([nH]c3ccccc23)[C@H]2C[C@@H](NCc3cccnc3)C[C@@H](c3ccccc3)N21	22µM*	-6%	i	u
CC(=O)N1CCCN(C(=O)c2cc(-c3cc(Cl)cc(Cl)c3)nc3c2cnn3C)CC1	79µM*	x	x	u
Cc1ccc(C(=O)NC2CCN(Cc3ccc(-c4ccsc4)cc3)C2)cc1 (stereo not given)	-15%	x	x	-14%
O=C(c1ccc(C2CCNC2)cc1)N(Cc1ccccc1)CC1CCC1 (stereo not given)	25µM*	-4%	i	u

High-throughput results (PubChem)
